Results taken from PubChem BioAssay (NCATS).
Records with an inconclusive call do not appear. Calls of active or inactive are those of the source. Unless noted, calls follow the shape of the dose curve; as a rule, active = well fitted curve in the direction sought with a large enough effect; inconclusive = small, poorly fitted or top-dose-only effect, or another doubt; inactive = no such curve, though single readings can be large; an effect the other way counts as inactive or inconclusive.

Key:
[1] = qHTS for differential inhibitors of proliferation of Plasmodium falciparum line 3D7 (AID 1876); also: potency is read from the fitted curve at half-maximal effect
[2] = qHTS for differential inhibitors of proliferation of Plasmodium falciparum line D10 (AID 1877);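 also: parasites grown with compound for 72 h before DNA staining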; also: potency is read from the fitted curve at half-maximal effect
[3] = qHTS for differential inhibitors of proliferation of Plasmodium falciparum line W2 (AID 1883); conditions: Potency: Plasmodium falciparum W2 proliferation inhibition;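 also: parasites grown with compound for 72 h before lysis and staining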; also: potency is read from the fitted curve at half-maximal effect
[4] = qHTS for differential inhibitors of proliferation of Plasmodium falciparum line HB3 (AID 1886); conditions: Potency: Plasmodium falciparum HB3 proliferation inhibition;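 also: parasites grown with compound for 72 h before SYBR Green readout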; also: potency is read from the fitted curve at half-maximal effect
[5] = Quantitative high throughput screen for delayed death inhibitors of the malarial parasite plastid, 48 hour incubation (AID 488752); also: nearly all actives have a fitted effect of over 65% in size
Summary of the method: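 First, compound was pinned into RPMI 1640 medium containing 0.5% Albumax. Next, reporter-parasite-infected erythrocytes were added to 2% hematocrit and 0.1% parasitemia. After 48 h at 37 C under 5% CO2, luciferase detection reagent was added and luminescence read.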

[6] = target: Voltage-gated inwardly rectifying potassium channel KCNH2 (Homo sapiens) (UniProt Q12809); assay: qHTS Assay for Small Molecule Inhibitors of the Human hERG Channel Activity (AID 588834);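 also: lower thallium flux fluorescence means stronger hERG block; nearly all actives have a fitted effect of over 50% in size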; also: potency is read from the fitted curve at half-maximal effect
Summary of the method: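 In hERG-transduced U2OS cells, dye-loaded for 1 hr at room temperature in dark, test compounds incubated 10 min at 37 °C before thallium stimulation. AC50 values derived by Hill modelling of concentration-response.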

[7] = Cytotoxicity counterscreen for inhibitors of SARS-CoV-2 cell entry (AID 1645845; calls by dose curve; also: nearly all actives have a fitted effect of over 50% in size); conditions: outcome: dose series up to 57.1 µM unless noted
Summary of the method: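 ATP-content luminescence (ATPLite 1step, 15 min RT) read after 48 h compound exposure of Expi293F cells stably expressing human ACE2; normalized to cells-only wells and media-only wells.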

Measured: Potency

Chain of Voltage-gated inwardly rectifying potassium channel KCNH2 (Homo sapiens) (Q12809 whole entry, looked up): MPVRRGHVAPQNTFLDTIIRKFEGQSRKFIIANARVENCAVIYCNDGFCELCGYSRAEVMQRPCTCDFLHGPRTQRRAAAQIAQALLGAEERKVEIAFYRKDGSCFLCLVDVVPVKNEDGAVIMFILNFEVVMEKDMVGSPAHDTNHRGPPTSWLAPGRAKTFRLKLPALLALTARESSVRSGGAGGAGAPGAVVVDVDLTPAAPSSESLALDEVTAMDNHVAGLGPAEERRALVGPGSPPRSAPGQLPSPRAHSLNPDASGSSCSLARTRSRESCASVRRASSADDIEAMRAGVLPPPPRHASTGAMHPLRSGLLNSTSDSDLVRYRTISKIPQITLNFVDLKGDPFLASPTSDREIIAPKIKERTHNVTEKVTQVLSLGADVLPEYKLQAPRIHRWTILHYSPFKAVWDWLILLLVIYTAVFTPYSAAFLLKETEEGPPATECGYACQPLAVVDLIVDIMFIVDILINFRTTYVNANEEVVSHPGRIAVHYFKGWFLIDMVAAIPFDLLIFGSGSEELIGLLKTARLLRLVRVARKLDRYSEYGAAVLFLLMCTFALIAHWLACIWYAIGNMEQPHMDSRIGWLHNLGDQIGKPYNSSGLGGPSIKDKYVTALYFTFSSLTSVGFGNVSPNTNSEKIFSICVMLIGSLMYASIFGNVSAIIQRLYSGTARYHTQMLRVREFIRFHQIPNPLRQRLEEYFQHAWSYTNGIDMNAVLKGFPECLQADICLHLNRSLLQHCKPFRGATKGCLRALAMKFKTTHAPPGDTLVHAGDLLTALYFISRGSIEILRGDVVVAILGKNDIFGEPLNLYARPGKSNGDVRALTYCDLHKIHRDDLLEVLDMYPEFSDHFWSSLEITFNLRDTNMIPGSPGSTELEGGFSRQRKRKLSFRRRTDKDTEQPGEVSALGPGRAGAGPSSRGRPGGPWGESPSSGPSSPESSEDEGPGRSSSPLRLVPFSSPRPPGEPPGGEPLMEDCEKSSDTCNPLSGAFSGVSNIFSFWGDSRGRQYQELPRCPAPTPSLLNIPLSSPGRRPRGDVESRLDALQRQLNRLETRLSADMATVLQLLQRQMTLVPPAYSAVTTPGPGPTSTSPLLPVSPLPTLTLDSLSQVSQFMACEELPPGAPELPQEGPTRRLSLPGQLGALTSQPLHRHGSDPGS

C[C@H]1OC[C@@H](C[N+](C)(C)C)O1
not listed: [7]
inactive: all other assays above

CN1CCC23CCCC[C@H]2C1Cc1ccc(O)cc13 (some centres not stated)
active: [3] 1.58 µM
inactive: [1] | [2] | [4] | [5]

C[N+]1(C)C2CC(OC(=O)C(CO)c3ccccc3)CC1C1OC12 (configuration not stated)
not listed: [7]
inactive: all other assays above

CCCN1CCC[C@@H]2Cc3n[nH]cc3C[C@H]21
inactive: [1] | [2] | [4] | [5]

Oc1ccc2c3c1O[C@H]1[C@@H](O)CC[C@@]4(O)C(C2)N(CC2CCC2)CCC314 (some centres not stated)
inactive: [1] | [2] | [4]
active: [6] 5.01 µM

CCN1C[C@]2(C)CC[C@H](O)[C@@]34[C@@H]5C[C@@H]6[C@@H](OC)C[C@@](O)(C5[C@H]6O)[C@@H](C[C@@H]23)[C@@H]14
inactive: [1] | [2] | [4] | [6]

CC[C@@H](CO)NC(=O)[C@H]1C=C2c3cccc4c3c(cn4C)C[C@H]2N(C)C1
inactive: [6]

N#CC(=Cc1ccc(O)c(O)c1)C(N)=S
inactive: [2] | [5] | [6]

COc1cc(C[C@@H](C)N)c(OC)cc1I
active: [3] 3.98 µM
not listed: [7]
inactive: all other assays above

CCCN(CCC)C(=O)Cc1c(-c2ccc(Cl)cc2)nc2c(Cl)cc(Cl)cn12
inactive: [4] | [5] | [6]

C#CCN(C)C(C)Cc1ccccc1 (configuration not stated)
not listed: [7]
inactive: all other assays above

COc1ccc2c(c1O)-c1cccc3c1C(C2)N(C)CC3 (configuration not stated)
active: [1] 10 µM | [2] 14.1 µM | [3] 7.94 µM | [4] 12.6 µM

CC12CCC3C(CCC4=C(O)C(=O)CCC43C)C1CCC2=O (configuration not stated)
inactive: [1] | [2] | [5] | [6]

CCNC(=O)[C@H]1O[C@@H](n2cnc3c(N)ncnc32)[C@H](O)[C@H]1O
not listed: [7]
inactive: all other assays above

CCC(CO)NC(=O)[C@@H]1C=C2c3cccc4[nH]cc(c34)C[C@H]2N(C)C1 (some centres not stated)
active: [1] 14.1 µM | [3] 12.6 µM | [4] 10 µM
inactive: [5] | [6]

C[C@]12CC[C@H]3[C@@H](CCC4C[C@H](O)CC[C@@]43C)[C@@H]1CC[C@@H]2O (some centres not stated)
not listed: [7]
inactive: all other assays above

COc1cc(C=C(C#N)C#N)cc(O)c1O
inactive: [6]
active: [3] 10 µM

NC(Cn1ccc(=O)[nH]c1=O)C(=O)O (configuration not stated)
not listed: [7]
inactive: all other assays above

CN1C[C@@H](CS(=O)(=O)N(C)C)C[C@@H]2c3cccc4c3c(cn4C)C[C@H]21
inactive: [6]
active: [1] 3.98 µM | [3] 3.55 µM

CCCN1CCC[C@@H](c2cccc(C#N)c2)C1
active: [3] 11.2 µM
not listed: [7]
inactive: all other assays above

COC(=O)C(N)CCCN=C(N)N[N+](=O)[O-] (configuration not stated)
not listed: [7]
inactive: all other assays above

C[C@@H]1CCC[C@H](C)N1NC(=O)c1ccc(Cl)c(S(N)(=O)=O)c1
inactive: [7]
